Reference: PubChem BioAssay (NCATS)
Results filed as inconclusive are left out. Where a call stands in place of a potency, no number is given. Activity calls are given as the source filed them. Calls come from the whole dose curve; as a rule, active = well fitted inhibition curve with a large enough effect; inconclusive = small, poorly fitted or top-dose-only effect; inactive = flat fitted curve, though single readings scatter.

Experiments:
[1] = biological target: Luciferin 4-monooxygenase (Photinus pyralis) (UniProt P08659); assay: Biochemical firefly luciferase enzyme assay for NPC (AID 624030);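 note: purified P. pyralis luciferase at 10 nM with luciferin and ATP substrate; nearly all actives have a fitted effect of over 70% in size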
Procedure, shortened: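 Counter-screen for direct inhibition of the luciferase enzyme by approved-drug library compounds, run at 10 nM enzyme in 50 mM Tris acetate (final). Luminescence was read within 5 min of enzyme-buffer addition and normalized to PTC124 versus DMSO (0%).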

7G8 = assay: qHTS profiling for inhibitors of Plasmodium falciparum proliferation (AID 504749); note: nearly all actives have a fitted effect of over 60% in size; note: potency is the fitted concentration of half-maximal effect; details: P. falciparum in erythrocytes, SYBR Green DNA, 72 h; series mostly up to 12.8 µM
Procedure, shortened: (§1)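 Parasite proliferation within erythrocytes, 72 h exposure. Endpoint: SYBR Green I fluorescence after overnight lysis at room temperature. Controls: 0.29 uM artemisinin, DMSO.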

AA1029 = assay: as above; details: P. falciparum in erythrocytes, SYBR Green DNA, 72 h; series mostly up to 12.8 µM
Procedure, shortened: as §1

ATS95 = assay: as above; details: P. falciparum in erythrocytes, SYBR Green DNA, 72 h; series mostly up to 12.8 µM
Procedure, shortened: as §1

CP194 = assay: as above; details: P. falciparum in erythrocytes, SYBR Green DNA, 72 h; series mostly up to 12.8 µM
Procedure, shortened: as §1

CP215 = assay: as above; details: P. falciparum in erythrocytes, SYBR Green DNA, 72 h; series mostly up to 12.8 µM
Procedure, shortened: as §1

CP250 = assay: as above; details: P. falciparum in erythrocytes, SYBR Green DNA, 72 h; series mostly up to 12.8 µM
Procedure, shortened: as §1

CP256 = assay: as above; details: P. falciparum in erythrocytes, SYBR Green DNA, 72 h; series mostly up to 12.8 µM
Procedure, shortened: as §1

CP286 = assay: as above; details: P. falciparum in erythrocytes, SYBR Green DNA, 72 h; series mostly up to 12.8 µM
Procedure, shortened: as §1

DIV17 = assay: as above; details: P. falciparum in erythrocytes, SYBR Green DNA, 72 h; series mostly up to 12.8 µM
Procedure, shortened: as §1

Dd2 = assay: as above; details: P. falciparum in erythrocytes, SYBR Green DNA, 72 h; series mostly up to 12.8 µM
Procedure, shortened: as §1

FAB9 = assay: as above; details: P. falciparum in erythrocytes, SYBR Green DNA, 72 h; series mostly up to 12.8 µM
Procedure, shortened: as §1

GB4 = assay: as above; details: P. falciparum in erythrocytes, SYBR Green DNA, 72 h; series mostly up to 12.8 µM
Procedure, shortened: as §1

ICS = assay: as above; details: P. falciparum in erythrocytes, SYBR Green DNA, 72 h; series mostly up to 12.8 µM
Procedure, shortened: as §1

JCK = assay: as above; details: P. falciparum in erythrocytes, SYBR Green DNA, 72 h; series mostly up to 12.8 µM
Procedure, shortened: as §1

P93_24 = assay: as above; details: P. falciparum in erythrocytes, SYBR Green DNA, 72 h; series mostly up to 12.8 µM
Procedure, shortened: as §1

P94_40 = assay: as above; details: P. falciparum in erythrocytes, SYBR Green DNA, 72 h; series mostly up to 12.8 µM
Procedure, shortened: as §1

PC15 = assay: as above; details: P. falciparum in erythrocytes, SYBR Green DNA, 72 h; series mostly up to 12.8 µM
Procedure, shortened: as §1

TAB109 = assay: as above; details: P. falciparum in erythrocytes, SYBR Green DNA, 72 h; series mostly up to 12.8 µM
Procedure, shortened: as §1

CP266 = assay: as above; details: P. falciparum in erythrocytes, SYBR Green DNA, 72 h; series mostly up to 12.8 µM
Procedure, shortened: as §1

Luciferin 4-monooxygenase (Photinus pyralis), sequence (P08659 whole entry, looked up): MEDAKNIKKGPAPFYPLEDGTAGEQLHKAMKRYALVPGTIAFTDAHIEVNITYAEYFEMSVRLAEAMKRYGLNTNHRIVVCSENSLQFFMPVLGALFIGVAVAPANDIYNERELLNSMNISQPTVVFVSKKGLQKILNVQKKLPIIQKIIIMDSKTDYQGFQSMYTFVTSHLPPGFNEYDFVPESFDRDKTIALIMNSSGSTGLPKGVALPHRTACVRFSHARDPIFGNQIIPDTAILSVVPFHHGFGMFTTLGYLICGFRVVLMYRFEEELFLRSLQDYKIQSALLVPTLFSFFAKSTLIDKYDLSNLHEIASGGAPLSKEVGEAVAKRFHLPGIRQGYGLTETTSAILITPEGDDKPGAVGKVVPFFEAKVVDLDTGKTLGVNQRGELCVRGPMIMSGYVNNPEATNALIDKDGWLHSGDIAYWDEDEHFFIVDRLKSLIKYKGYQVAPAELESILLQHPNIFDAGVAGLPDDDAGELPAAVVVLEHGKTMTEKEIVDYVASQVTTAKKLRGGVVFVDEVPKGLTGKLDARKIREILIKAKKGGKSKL

Compound	Potency [1]	Potency (7G8)	Potency (AA1029)	Potency (ATS95)	Potency (CP194)	Potency (CP215)	Potency (CP250)	Potency (CP256)	Potency (CP286)	Potency (DIV17)	Potency (Dd2)	Potency (FAB9)	Potency (GB4)	Potency (ICS)	Potency (JCK)	Potency (P93_24)	Potency (P94_40)	Potency (PC15)	Potency (TAB109)	Potency (CP266)
CC(C)=CCC[C@](C)(O)C1CC=C(C)CC1 (stereo partly specified)	inactive	inactive	inactive	inactive	inactive	inactive	inactive	inactive	inactive	inactive	inactive	inactive	inactive	inactive	inactive	inactive	inactive	inactive	inactive	
COc1ccc2cc1Oc1ccc(cc1)CC1c3c(cc4c(c3Oc3cc5c(cc3OC)CCN(C)C5C2)OCO4)CCN1C (stereo unspecified)	inactive	2.24 µM (active)	3.55 µM (active)	4.47 µM (active)	13.5 µM (active)			10 µM (active)	3.98 µM (active)	7.57 µM (active)	2.24 µM (active)		6.75 µM (active)	2.82 µM (active)		6.31 µM (active)	8.91 µM (active)		7.08 µM (active)	
COc1cc(C2c3cc4c(cc3C(O[C@@H]3OC5COC(c6cccs6)OC5C(O)C3O)C3COC(=O)C23)OCO4)cc(OC)c1O (stereo partly specified)	inactive	0.631 µM (active)	2.24 µM (active)	2.51 µM (active)	1.69 µM (active)	4.26 µM (active)	2 µM (active)	3.16 µM (active)	1.26 µM (active)	4.26 µM (active)	1.41 µM (active)	2.24 µM (active)	2.39 µM (active)	1.26 µM (active)	4.47 µM (active)	1.58 µM (active)	1.26 µM (active)	4.47 µM (active)	2.24 µM (active)	4.78 µM (active)
NC(C(=O)O)[C@@H]1CC(Cl)=NO1 (stereo partly specified)	inactive	0.631 µM (active)	1 µM (active)	1 µM (active)	3.38 µM (active)	3.01 µM (active)	2.82 µM (active)	2.82 µM (active)	0.794 µM (active)	3.38 µM (active)	0.708 µM (active)	2.82 µM (active)	1.2 µM (active)	0.891 µM (active)	5.62 µM (active)	1 µM (active)	1.12 µM (active)	3.16 µM (active)	1 µM (active)	3.79 µM (active)
COC1C=CO[C@@]2(C)Oc3c(C)c(O)c4c(O)c(c(C=NN5CCN(C)CC5)c(O)c4c3C2=O)NC(=O)/C(C)=C\C=CC(C)C(O)[C@@H](C)C(O)C(C)[C@H](OC(C)=O)C1C (stereo partly specified)		0.112 µM (active)	2 µM (active)	2.51 µM (active)	4.78 µM (active)	4.26 µM (active)	6.31 µM (active)	3.55 µM (active)	2.51 µM (active)	0.269 µM (active)	0.251 µM (active)		0.953 µM (active)	0.0891 µM (active)		0.251 µM (active)	0.282 µM (active)	0.398 µM (active)	2 µM (active)	6.75 µM (active)
C/C1=C2N=C(/C=C3N=C(/C(C)=C4\[N-]C(C)(C5N=C1C(C)(CCC(=O)NCC(C)OP(=O)([O-])O[C@H]1C(O)C(n6cnc7cc(C)c(C)cc76)O[C@@H]1CO)C5CC(N)=O)C(C)(CC(N)=O)C4CCC(N)=O)C(C)(CC(N)=O)C\3CCC(N)=O)C(C)(C)C/2CCC(N)=O.[CH2-]C1OC(n2cnc3c(N)ncnc32)C(O)C1O.[Co] (stereo partly specified)	inactive	inactive	inactive	inactive	inactive	inactive	inactive	inactive	inactive	inactive	inactive	inactive	inactive		inactive	inactive	inactive	inactive	inactive	inactive
CNC1CC(N)[C@H](O)[C@@H](O[C@@H]2OC(CO)C3OC4(OC(C(N)CO)C(O)C(O)C4O)O[C@@H]3[C@H]2O)C1O (stereo partly specified)	inactive	inactive	inactive	inactive	inactive	inactive	inactive	inactive	inactive	inactive	inactive	inactive	inactive	inactive	inactive	inactive	inactive	inactive	inactive	inactive
CC(C)C1CCC(C(=O)NC(Cc2ccccc2)C(=O)O)CC1 (stereo unspecified)	inactive	inactive	inactive	inactive	inactive	inactive		inactive	inactive	inactive	inactive	inactive	inactive	inactive	inactive	inactive		inactive	inactive	
C[C@]12CCC(=O)C=C1CCC1C2C(=O)C[C@]2(C)C1CC[C@]2(O)C(=O)CO (stereo partly specified)	inactive	inactive	inactive	inactive	inactive	inactive	inactive	inactive	inactive	inactive	inactive	inactive	inactive	inactive	inactive	inactive	inactive	inactive	inactive	inactive
CN(C)CCCOC1C(C(O)CO)OC2OC(C)(C)O[C@@H]21 (stereo partly specified)	inactive	inactive	inactive	inactive	inactive	inactive	inactive	inactive	inactive	inactive	inactive	inactive	inactive	inactive	inactive	inactive	inactive	inactive	inactive	inactive
CN1CC(=O)N=C1N	inactive	inactive	inactive	inactive	inactive	inactive	inactive	inactive	inactive	inactive	inactive	inactive	inactive	inactive	inactive	inactive	inactive	inactive	inactive	inactive
